Only some compounds are listed: those with a hit (about 2.4% of all), similar ones and a draw of the others.
FEN1 inhibitor: blocks human flap endonuclease 1. Potency, µM (highest dose often 114 µM), without a hit: at the highest dose activity change, negative = inhibition, usual class: inhibitors. P39748. Recombinant FEN1 flap cleavage, fluorescence, 15 min. 0.35% of 390,000 active; also: % is scaled to controls: 0 for no effect and ±100 for the full control effect; nearly all actives have a fitted effect of over 65% in size
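Potency values derive from four-parameter Hill fits of normalized qHTS data. The reaction used 10 nM FEN1 preincubated 15 min at room temperature with compound, then 50 nM DNA substrate, read at 0 and 15 min.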
WRN helicase inh: inhibitors of human WRN helicase | Q14191 | AID 651768 | 0.46% of 360,000 active | Potency, µM (doses to about 114 µM), for inactives: at the highest dose activity change, negative = inhibition, hits mostly inhibitors | WRN helicase unwinding, fluorescent forked duplex, kinetic; also: % is scaled to controls: 0 for no effect and ±100 for the full control effect; nearly all actives have a fitted effect of over 55% in size
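Fluorescence dequenching readout, ex 525 nm/em 598 nm, kinetic mode: forked duplex DNA (100 nM final) with adjacent fluorophore and quencher unwound by WRN (20 nM final) with 2 mM ATP. Compound preincubation 15 min, room temperature.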
POLH inh: blocks human DNA polymerase eta activity; Q9Y253; recombinant Pol eta, fluorescent DNA replication assay; Potency, µM (highest dose often 114 µM), without a hit: at the top dose activity change, negative = inhibition, most hits filed as inhibitors; 1.2% of 390,000 active; also: % is scaled to controls: 0 for no effect and ±100 for the full control effect
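Fluorescent replication assay: 50 nM final substrate added after a 15 min room-temperature compound preincubation with 10 nM enzyme. Signal taken at 0 min and again at 10 min.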
POLK inh: DNA polymerase kappa (human) inhibition. purified Pol kappa, fluorescent DNA synthesis assay, 10 min. AID 588579. Potency, µM (titrated, usually from 107 µM), for inactives: at the highest dose activity, negative = inhibition, usual class: inhibitors. 0.53% of 400,000 active; also: % is scaled to controls: 0 for no effect and ±100 for the full control effect
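Pol kappa 10 nM + cpd, 15 min RT; start w/ substrate 50 nM final; fluorescence kinetic read, 0 and 10 min. Neg ctrl: buffer, no enzyme.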
Pol beta inh: DNA polymerase beta (human) inhibition; Potency, µM (series often up to 114 µM), inactives show top-dose activity change, negative = inhibition, usual class: inhibitors; AID 485314; Pol beta primer extension/strand displacement, fluorescence kinetic; P06746; 1.3% of 340,000 active; also: % is scaled to controls: 0 for no effect and ±100 for the full control effect
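Homogeneous kinetic assay of primer extension and strand displacement by 10 nM Pol beta, preincubated 15 min at room temperature with compound before 50 nM substrate (final) was added. Read at 0 and 10 min; four-parameter Hill fit.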
Pol iota inh: DNA polymerase iota (human) inhibition; Potency, µM (doses to about 115 µM), without a hit: top-dose activity, negative = inhibition, actives largely listed as inhibitors; Pol iota fluorescent replication assay, 10 min; Q9UNA4; AID 588590; 1% of 390,000 active
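Pol iota at 10 nM preincubated 15 min with compounds at room temperature; reaction started with fluorescent substrate, 50 nM final. Fluorescence read kinetically at 0 and 10 min; buffer-only wells as negative control.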
Starred values were filed as active, the others as inactive; ? = inconclusive; / = not tested or not shown; [ ] = remark or other dose. Calls follow the shape of the dose curve; as a rule, active = well fitted curve in the direction sought with a large enough effect; inconclusive = small, poorly fitted or top-dose-only effect, or another doubt; inactive = no such curve, though single readings can be large; an effect the other way counts as inactive or inconclusive. Potency is read from the fitted curve at half-maximal effect.

SMILES	FEN1 inhibitor	WRN helicase inh	POLH inh	POLK inh	Pol beta inh	Pol iota inh
Cc1ccc(NC(=O)CS(=O)CC(=O)NC(C)CCc2ccco2)cc1Cl (centres undefined)	3.3%	-13.9%	?	-28.5%	31.6µM*	-38.7%
COc1cc(CNc2ccc(O)cc2)cc(Br)c1OCc1ccccc1	?	-19.9%[11.6 µM]	?	-15.2%	-0.9%	15.8µM*
CC1(C)CC(=O)C2=C(C1)c1c(ccc3ccccc13)NC2c1ccc(OCC(=O)O)cc1 (centres undefined)	-8.9%	-1.6%	-14.7%	?	44.7µM*	-4.7%
O=c1c(O[C@H]2O[C@@H](CO)[C@H](O)[C@@H](O)[C@@H]2O)c(-c2ccc(O)cc2)oc2cc(O)cc(O)c12	4.3%	11.7%	?	-7.7%	/	-1.1%
N#Cc1c(NC(=S)NC(=O)Cc2cccs2)sc2c1CCCCC2	-18.3%	-12.1%	-6.1%	?	44.7µM*	-14.1%
Cc1cnc2c3c(cc(Cl)c2c1)-c1ccccc1S(=O)(=O)N3	?	/	/	79.4µM*	/	28.2µM*
CCOC(=O)c1cc(S(=O)(=O)N2CCN(c3ccc(F)cc3)CC2)[nH]n1	-0.2%	/	-10.0%	-2.5%[60.1 µM]	0.6%	-3.8%
O=S(=O)(c1ccc2ncsc2c1)N1CCN(c2nc(-c3cccs3)nc3ccccc23)CC1	-11.4%	/	/	-19.9%	/	-7.4%
O=c1c(-c2ccc(Cl)cc2)coc2c(CN3CCCCC3)c(O)ccc12	-9.7%	2.6%	-3.9%	-6.4%	16.2%	31.6µM*
O=C(/C=C\C=C/c1ccc2c(c1)OCO2)N1CCCCC1	/	/	/	-4.6%[12 µM]	/	/
Cc1cccc(NC(=O)CNC(=O)Cn2ncc(Cl)c(Cl)c2=O)c1C	-9.1%	?	3.98µM*	?	/	15.8µM*
CCN(C(=O)CN1CCN(c2ccc(O)cc2)CC1)c1c(N)n(Cc2ccccc2)c(=O)[nH]c1=O	-0.4%	-13.4%	12.3%	-36.0%	44.7µM*	?
NC(=O)c1ccsc1NC(=O)COC(=O)c1ccc([N+](=O)[O-])o1	-1.5%	-7.9%	-18.1%	-29.8%	/	-23.6%
C=CSc1sc(Cl)c(N(C)C)c1[N+](=O)[O-]	-1.7%	-0.5%	-1.9%	-9.4%	10.7%	22.6%
COc1ccccc1/C=N/N1C(=O)c2cccc3cccc(c23)C1=O	-1.6%	-0.4%	-9.7%	-14.2%	-2.2%	43.6%
COC(=O)c1sc(NC(=S)NNC(=O)c2c(Br)c(C)nn2C)c(C(=O)OC)c1C	-23.9%	-18.0%	50.1µM*	-35.5%	22.4µM*	?
Cc1c(Cl)cccc1N1C(N)=C(C#N)C(c2cc(CN3CCOCC3)cs2)C2=C1CCCC2=O (centres undefined)	10.3%	/	-18.7%	-0.3%	0.5%	56.5%
CCn1c(CSc2nnc(-c3cccnc3)n2-c2ccccc2C)nc2cc(C(=O)O)ccc21	/	/	/	/	3.55µM*	/
O=C1CCCC(O)=C1N=Nc1ccc(Cl)c(Cl)c1	4.2%	0.1%	-18.1%	-4.3%	?	-19.4%
Cc1ccc2nc(Nc3ccc(F)cc3)c3nncn3c2c1	14.5%	-3.4%[57.1 µM]	-17.2%	3.4%	31.6µM*	5.8%
CCOC(=O)/C(C#N)=C\c1ccc(O)c(OC)c1	-0.6%	0.4%	-19.9%	-10.8%	-1.5%	71.7%
N#C/C(=C(/O)c1ccco1)c1nc2ccccc2s1	-11.1%	-6.3%	15.3%	-20.0%	-14.1%	52.7%
O=c1oc2c3c4c(cc2s1)CCCN4CCC3	?	?	?	?	22.4µM*	11.2µM*
Cn1c2ccccc2c(=O)c2c(=O)n(C3CCCCCC3)c(C3CCCCC3)nc21	1.0%	-27.1%	?	-8.3%	15.3%	6.3%
O=C(c1ccc2c(=O)n(CCc3ccccc3)c(=O)[nH]c2c1)N1CCN(c2ccc(Cl)cc2)CC1	-5.3%	/	-18.1%	4.6%	1.6%	14.6%
Fc1ccc(-n2cc(-c3ccccc3)c3c(=S)nc[nH]c32)cc1	-11.7%	-3.7%	-28.5%	?	3.5%	79.4µM*
CCn1c(CSc2nnc3ccccn23)nc2cc(C(=O)O)ccc21	50.1µM*	37.3%[57.1 µM]	?	-9.4%	?	-19.7%
C#CCOCCOCCOCCNc1nc(N2CCN(C(=O)Cn3cc(CCCCN)nn3)CC2)nc(N2CCN(C(=O)[C@H](C)n3cc(CCC(=O)O)nn3)CC2)n1	6.2%	3.2%	-10.2%	15.9%	/	18.5%

Bioassay records as filed in PubChem.
